Assay results reported in paper PMC7862700, “An all-to-all approach to the identification of sequence-specific readers for epigenetic DNA modifications on cytosine”.

Experiments:
Test in all cases: DAPPL (digital affinity profiling via proximity ligation, sequencing); 10 mM Tris-HCl pH 7.5, 50 mM NaCl, 1 mM DTT, 4% glycerol, room temperature, 30 min; GST-TFs on glutathione beads, 16-mer random dsDNA library, 0.1% formaldehyde crosslink after washing; high values mean tight binding
[1] = target: T1, FLI1 (Homo sapiens, UniProt Q01543 1-452); conditions: protein: recombinant; tags: N-terminal GST; dsDNA, one strand shown
T1 sequence: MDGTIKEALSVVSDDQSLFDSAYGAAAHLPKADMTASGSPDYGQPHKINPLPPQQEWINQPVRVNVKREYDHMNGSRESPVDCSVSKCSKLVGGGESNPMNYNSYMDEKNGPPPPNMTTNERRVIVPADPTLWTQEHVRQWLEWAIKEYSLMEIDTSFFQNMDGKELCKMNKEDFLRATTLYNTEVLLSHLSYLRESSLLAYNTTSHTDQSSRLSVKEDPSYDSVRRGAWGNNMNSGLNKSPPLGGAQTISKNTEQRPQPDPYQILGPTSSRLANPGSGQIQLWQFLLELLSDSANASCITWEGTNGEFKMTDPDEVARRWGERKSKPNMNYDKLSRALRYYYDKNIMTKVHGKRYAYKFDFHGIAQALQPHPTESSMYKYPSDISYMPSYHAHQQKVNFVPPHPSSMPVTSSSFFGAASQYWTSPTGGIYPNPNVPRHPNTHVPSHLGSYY
Method in brief: (§1)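 Beads coated with glutathione captured GST-fused human transcription factors that had been expressed in yeast, and the factors were then given DNA barcodes and pooled with a tag-only sample. The pools were incubated with 200 nmole of a random double-stranded 16-mer DNA library in Tris/NaCl/DTT/glycerol buffer for 30 min at room temperature, washed, crosslinked with 0.1% formaldehyde and proximity-ligated with BsaI/T4 ligase at 37 °C for 1 h. PCR amplification and Illumina NextSeq500 sequencing came last. Binding signal is each hexamer's read frequency for a factor divided by its frequency for the tag-only sample.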

[2] = target: T2, ELK1 (Homo sapiens, UniProt P19419 1-428); conditions: protein: recombinant; tags: N-terminal GST; dsDNA, one strand shown
T2 sequence: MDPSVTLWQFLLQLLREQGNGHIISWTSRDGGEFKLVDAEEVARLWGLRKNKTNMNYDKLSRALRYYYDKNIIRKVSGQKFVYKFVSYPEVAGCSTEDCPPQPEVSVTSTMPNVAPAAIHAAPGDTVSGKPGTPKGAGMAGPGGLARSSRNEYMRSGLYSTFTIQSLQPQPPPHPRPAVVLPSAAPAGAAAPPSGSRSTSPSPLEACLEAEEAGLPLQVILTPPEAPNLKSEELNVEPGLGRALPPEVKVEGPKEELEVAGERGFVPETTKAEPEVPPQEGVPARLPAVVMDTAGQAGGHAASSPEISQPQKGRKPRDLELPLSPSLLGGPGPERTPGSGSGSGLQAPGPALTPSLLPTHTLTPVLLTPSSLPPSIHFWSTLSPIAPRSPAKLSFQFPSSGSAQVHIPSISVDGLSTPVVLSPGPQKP
Method in brief: as §1

[3] = target: T3, GABPA (Homo sapiens, UniProt Q06546 1-454); conditions: protein: recombinant; tags: N-terminal GST; dsDNA, one strand shown
T3 sequence: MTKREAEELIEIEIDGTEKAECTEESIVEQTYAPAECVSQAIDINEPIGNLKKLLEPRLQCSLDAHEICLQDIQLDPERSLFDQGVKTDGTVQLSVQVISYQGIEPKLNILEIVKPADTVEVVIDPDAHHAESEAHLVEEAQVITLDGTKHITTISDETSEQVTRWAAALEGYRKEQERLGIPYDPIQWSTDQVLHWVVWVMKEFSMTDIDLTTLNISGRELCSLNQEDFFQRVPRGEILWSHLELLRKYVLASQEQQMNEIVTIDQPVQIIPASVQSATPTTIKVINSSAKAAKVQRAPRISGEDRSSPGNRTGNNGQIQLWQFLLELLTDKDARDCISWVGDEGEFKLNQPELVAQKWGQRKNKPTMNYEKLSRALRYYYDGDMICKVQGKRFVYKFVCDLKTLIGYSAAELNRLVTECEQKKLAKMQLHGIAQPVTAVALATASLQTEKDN
Method in brief: as §1

[4] = target: T4, ERG (Homo sapiens, UniProt P11308 1-479); conditions: protein: recombinant; tags: N-terminal GST; dsDNA, one strand shown
T4 sequence: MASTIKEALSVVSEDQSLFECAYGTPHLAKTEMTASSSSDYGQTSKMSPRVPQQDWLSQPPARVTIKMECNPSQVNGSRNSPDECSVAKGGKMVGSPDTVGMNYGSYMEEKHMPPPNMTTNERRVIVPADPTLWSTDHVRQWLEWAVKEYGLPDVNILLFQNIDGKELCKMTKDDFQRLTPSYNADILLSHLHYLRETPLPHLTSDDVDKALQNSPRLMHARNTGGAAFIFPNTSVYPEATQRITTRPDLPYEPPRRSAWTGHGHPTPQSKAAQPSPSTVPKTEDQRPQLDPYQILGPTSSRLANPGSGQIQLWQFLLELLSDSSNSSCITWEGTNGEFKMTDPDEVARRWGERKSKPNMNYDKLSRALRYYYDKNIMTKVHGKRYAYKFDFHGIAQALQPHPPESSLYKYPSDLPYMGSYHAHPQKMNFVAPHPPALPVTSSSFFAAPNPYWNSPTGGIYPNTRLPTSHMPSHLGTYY
Method in brief: as §1

[5] = target: ELF1 (Homo sapiens, UniProt P32519 1-619); conditions: protein: recombinant; tags: N-terminal GST; dsDNA, one strand shown
Sequence of ELF1 (P32519 whole entry): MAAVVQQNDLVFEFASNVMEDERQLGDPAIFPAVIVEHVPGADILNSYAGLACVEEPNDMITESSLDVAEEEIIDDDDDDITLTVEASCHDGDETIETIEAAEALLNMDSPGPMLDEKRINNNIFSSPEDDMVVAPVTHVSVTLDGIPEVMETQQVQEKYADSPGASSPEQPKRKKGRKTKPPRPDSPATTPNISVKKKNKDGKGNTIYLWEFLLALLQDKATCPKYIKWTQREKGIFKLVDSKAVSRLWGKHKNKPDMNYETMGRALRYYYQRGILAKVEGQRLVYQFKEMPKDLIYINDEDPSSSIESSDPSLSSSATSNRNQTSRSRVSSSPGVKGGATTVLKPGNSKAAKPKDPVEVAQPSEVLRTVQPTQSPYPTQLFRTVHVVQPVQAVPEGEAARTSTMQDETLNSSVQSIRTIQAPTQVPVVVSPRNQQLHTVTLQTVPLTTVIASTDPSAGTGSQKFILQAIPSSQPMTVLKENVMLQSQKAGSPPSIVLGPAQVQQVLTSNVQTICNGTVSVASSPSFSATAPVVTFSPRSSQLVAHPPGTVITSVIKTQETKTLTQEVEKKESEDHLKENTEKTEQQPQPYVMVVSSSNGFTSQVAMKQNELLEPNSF
Method in brief: as §1

[6] = target: T5, EHF (Homo sapiens, UniProt Q9NZC4 1-300); conditions: protein: recombinant; tags: N-terminal GST; dsDNA, one strand shown
T5 sequence: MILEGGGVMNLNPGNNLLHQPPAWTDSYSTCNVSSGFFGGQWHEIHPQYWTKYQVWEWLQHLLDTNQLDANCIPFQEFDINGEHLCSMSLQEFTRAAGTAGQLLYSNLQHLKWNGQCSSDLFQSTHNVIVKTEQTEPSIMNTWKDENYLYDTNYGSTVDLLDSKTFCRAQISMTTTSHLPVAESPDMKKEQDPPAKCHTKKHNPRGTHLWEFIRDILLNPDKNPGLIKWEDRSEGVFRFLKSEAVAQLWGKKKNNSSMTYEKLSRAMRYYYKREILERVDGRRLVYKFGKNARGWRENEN
Method in brief: as §1

[7] = target: SPI1 (Homo sapiens, UniProt P17947 1-270); conditions: protein: recombinant; tags: N-terminal GST; dsDNA, one strand shown
Method in brief: as §1

[8] = target: SPIB (Homo sapiens, UniProt Q01892 1-262); conditions: protein: recombinant; tags: N-terminal GST; dsDNA, one strand shown
Sequence of SPIB (Q01892 whole entry): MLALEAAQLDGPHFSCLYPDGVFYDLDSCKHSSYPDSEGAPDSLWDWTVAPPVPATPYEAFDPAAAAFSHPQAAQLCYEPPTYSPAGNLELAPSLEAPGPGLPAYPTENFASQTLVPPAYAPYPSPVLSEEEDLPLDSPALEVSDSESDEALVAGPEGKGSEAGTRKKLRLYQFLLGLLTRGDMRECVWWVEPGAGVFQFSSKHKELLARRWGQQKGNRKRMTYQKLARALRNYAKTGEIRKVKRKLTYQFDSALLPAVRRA
Method in brief: as §1

[9] = target: T6, ELK3 (Homo sapiens, UniProt P41970 1-407); conditions: protein: recombinant; tags: N-terminal GST; dsDNA, one strand shown
T6 sequence: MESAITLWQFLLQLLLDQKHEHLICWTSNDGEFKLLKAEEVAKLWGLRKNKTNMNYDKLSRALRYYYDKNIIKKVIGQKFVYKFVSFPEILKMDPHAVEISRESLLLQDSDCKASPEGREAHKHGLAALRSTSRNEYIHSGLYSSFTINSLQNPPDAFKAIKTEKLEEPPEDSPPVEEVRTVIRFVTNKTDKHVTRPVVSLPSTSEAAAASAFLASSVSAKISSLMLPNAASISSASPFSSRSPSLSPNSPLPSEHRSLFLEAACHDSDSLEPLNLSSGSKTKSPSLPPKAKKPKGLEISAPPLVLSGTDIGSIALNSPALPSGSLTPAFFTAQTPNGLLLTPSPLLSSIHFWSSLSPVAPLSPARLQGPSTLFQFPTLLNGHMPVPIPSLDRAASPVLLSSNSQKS
Method in brief: as §1

[10] = target: T7, FEV (Homo sapiens, UniProt Q99581 1-238); conditions: protein: recombinant; tags: N-terminal GST; dsDNA, one strand shown
T7 sequence: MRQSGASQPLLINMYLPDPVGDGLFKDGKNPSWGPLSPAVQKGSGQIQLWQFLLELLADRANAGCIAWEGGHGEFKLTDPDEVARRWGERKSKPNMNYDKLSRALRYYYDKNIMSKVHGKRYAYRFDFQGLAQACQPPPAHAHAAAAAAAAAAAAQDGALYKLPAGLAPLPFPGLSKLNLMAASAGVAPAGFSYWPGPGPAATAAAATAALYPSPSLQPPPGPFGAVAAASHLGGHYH
Method in brief: as §1

[11] = target: ETV5 (Homo sapiens, UniProt P41161 1-510); conditions: protein: recombinant; tags: N-terminal GST; dsDNA, one strand shown
Sequence of ETV5 (P41161 whole entry): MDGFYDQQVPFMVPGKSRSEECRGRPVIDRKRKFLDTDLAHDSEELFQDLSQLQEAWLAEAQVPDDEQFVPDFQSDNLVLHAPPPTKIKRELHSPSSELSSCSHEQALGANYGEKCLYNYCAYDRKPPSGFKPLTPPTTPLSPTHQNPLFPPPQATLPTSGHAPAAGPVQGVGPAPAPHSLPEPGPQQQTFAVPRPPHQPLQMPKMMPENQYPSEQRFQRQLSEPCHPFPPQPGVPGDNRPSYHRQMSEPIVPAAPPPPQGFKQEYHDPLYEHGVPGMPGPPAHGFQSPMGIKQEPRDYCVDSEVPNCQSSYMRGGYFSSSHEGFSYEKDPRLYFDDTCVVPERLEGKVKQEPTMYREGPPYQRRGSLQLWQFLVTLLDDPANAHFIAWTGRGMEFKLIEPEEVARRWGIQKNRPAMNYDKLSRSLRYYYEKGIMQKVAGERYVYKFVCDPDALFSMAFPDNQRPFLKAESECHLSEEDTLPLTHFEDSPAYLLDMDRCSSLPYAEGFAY
Method in brief: as §1

[12] = target: HSF1 (Homo sapiens, UniProt Q00613 1-529); conditions: protein: recombinant; tags: N-terminal GST; chain copies: 3; dsDNA, one strand shown
Sequence of HSF1 (Q00613 whole entry): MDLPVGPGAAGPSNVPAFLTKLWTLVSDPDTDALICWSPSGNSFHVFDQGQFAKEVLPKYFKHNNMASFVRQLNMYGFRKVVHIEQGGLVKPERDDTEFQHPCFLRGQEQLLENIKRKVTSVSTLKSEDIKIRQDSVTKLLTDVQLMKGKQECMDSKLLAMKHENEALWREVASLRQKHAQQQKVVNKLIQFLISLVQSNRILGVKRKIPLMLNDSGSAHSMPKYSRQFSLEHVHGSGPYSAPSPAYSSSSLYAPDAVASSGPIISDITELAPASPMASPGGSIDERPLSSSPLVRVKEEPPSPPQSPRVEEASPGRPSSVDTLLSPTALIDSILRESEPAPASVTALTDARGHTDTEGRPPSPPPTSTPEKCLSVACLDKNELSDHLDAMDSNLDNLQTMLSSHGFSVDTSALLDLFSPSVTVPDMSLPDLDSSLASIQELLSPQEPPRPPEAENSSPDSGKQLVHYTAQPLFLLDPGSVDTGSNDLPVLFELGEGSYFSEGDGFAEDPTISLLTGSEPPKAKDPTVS
Method in brief: as §1

[13] = target: T8, SPIC (Homo sapiens, UniProt Q8N5J4 1-248); conditions: protein: recombinant; tags: N-terminal GST; dsDNA, one strand shown
T8 sequence: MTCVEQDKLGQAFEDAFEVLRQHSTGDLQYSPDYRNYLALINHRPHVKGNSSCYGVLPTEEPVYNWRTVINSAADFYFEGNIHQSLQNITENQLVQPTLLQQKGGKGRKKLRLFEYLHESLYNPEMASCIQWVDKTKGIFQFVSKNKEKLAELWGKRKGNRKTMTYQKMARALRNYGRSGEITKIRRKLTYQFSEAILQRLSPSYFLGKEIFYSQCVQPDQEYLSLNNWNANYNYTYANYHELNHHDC
Method in brief: as §1

[14] = target: ELF4 (Homo sapiens, UniProt Q99607 1-663); conditions: protein: recombinant; tags: N-terminal GST; dsDNA, one strand shown
Sequence of ELF4 (Q99607 whole entry): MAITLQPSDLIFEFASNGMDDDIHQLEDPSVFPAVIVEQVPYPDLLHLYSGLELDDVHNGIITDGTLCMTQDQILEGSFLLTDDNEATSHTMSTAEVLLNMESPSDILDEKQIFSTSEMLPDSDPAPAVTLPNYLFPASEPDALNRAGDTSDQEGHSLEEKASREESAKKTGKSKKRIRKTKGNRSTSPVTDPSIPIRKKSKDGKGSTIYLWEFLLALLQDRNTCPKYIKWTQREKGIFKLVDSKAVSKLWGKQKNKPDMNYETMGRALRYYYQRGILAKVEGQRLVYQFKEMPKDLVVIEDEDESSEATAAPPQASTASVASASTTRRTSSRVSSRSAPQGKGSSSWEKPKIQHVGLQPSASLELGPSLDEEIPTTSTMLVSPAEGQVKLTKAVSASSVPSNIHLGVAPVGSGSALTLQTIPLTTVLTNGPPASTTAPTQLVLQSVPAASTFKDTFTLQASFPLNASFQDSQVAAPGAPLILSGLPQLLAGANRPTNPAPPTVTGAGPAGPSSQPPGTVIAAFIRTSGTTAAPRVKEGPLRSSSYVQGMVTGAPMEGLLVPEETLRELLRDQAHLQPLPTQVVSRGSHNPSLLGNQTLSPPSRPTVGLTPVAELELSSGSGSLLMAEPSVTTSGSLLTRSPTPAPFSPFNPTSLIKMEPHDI
Method in brief: as §1

[15] = target: T9, ELK4 (Homo sapiens, UniProt P28324-2 1-405); conditions: protein: recombinant; tags: N-terminal GST; dsDNA, one strand shown
T9 sequence: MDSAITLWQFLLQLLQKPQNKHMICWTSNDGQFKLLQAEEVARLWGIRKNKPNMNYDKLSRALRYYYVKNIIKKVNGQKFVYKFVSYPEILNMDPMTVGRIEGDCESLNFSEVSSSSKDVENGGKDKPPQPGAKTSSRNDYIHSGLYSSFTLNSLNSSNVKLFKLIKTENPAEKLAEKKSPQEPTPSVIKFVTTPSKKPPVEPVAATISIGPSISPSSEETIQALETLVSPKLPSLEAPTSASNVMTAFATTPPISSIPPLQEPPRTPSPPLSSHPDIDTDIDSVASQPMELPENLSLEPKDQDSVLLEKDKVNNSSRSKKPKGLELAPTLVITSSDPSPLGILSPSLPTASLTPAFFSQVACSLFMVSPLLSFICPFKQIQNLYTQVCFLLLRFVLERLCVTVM
Method in brief: as §1

[16] = target: T10, ETV2 (Homo sapiens, UniProt O00321 1-342); conditions: protein: recombinant; tags: N-terminal GST; dsDNA, one strand shown
T10 sequence: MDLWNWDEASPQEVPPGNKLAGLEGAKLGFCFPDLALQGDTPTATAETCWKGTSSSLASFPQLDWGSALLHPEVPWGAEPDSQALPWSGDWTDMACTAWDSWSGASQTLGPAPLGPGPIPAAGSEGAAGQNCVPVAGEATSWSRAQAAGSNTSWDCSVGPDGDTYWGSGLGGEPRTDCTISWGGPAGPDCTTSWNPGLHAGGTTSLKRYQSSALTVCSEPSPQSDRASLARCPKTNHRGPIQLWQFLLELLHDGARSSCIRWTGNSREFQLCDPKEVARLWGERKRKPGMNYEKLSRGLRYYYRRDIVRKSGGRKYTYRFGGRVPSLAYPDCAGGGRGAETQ
Method in brief: as §1

[17] = target: T11, ELF3 (Homo sapiens, UniProt P78545 1-371); conditions: protein: recombinant; tags: N-terminal GST; dsDNA, one strand shown
T11 sequence: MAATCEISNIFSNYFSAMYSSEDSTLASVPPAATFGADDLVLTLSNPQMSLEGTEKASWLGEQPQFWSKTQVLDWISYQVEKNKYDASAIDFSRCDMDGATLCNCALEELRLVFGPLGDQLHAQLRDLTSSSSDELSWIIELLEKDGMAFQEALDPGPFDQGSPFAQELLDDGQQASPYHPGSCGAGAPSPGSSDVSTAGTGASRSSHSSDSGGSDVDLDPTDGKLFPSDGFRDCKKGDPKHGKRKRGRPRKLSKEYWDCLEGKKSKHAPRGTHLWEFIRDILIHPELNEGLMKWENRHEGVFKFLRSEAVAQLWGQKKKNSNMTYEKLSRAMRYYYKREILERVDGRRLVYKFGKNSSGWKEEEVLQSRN
Method in brief: as §1

[18] = target: CRX (Homo sapiens, UniProt O43186 1-299); conditions: protein: recombinant; tags: N-terminal GST; dsDNA, one strand shown
Sequence of CRX (O43186 whole entry): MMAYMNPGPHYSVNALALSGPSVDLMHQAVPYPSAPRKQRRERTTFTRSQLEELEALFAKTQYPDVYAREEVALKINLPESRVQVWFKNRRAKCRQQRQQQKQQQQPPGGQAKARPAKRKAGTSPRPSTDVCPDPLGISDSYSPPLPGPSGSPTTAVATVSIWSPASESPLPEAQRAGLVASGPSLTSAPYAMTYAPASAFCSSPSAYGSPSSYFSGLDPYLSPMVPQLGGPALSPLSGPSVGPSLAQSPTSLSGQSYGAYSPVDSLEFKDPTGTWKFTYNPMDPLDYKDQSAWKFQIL
Method in brief: as §1

[19] = target: ETV1 (Homo sapiens, UniProt P50549 1-477); conditions: protein: recombinant; tags: N-terminal GST; dsDNA, one strand shown
Sequence of ETV1 (P50549 whole entry): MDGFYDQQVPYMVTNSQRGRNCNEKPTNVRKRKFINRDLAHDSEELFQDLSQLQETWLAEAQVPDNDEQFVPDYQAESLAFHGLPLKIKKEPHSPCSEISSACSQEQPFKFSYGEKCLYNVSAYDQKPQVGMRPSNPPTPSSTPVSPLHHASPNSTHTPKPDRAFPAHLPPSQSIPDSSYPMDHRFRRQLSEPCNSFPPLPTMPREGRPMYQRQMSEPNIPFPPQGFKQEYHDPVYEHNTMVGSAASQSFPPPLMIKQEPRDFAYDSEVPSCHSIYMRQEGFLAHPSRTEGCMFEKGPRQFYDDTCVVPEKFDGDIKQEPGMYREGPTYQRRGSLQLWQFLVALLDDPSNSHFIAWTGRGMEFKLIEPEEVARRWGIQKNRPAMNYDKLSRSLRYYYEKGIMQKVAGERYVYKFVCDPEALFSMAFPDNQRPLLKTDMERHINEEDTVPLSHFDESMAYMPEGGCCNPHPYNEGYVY
Method in brief: as §1

Sequence: AAGATT
- binding signal [1]: 1.1 fold enrichment (6-mer frequency, TF over GST control)
- binding signal [2]: 1.17 fold enrichment (6-mer frequency, TF over GST control)
- binding signal [3]: 1.18 fold enrichment (6-mer frequency, TF over GST control)
- binding signal [4]: 1.17 fold enrichment (6-mer frequency, TF over GST control)
- binding signal [5]: 1.19 fold enrichment (6-mer frequency, TF over GST control)
- binding signal [6]: 1.16 fold enrichment (6-mer frequency, TF over GST control)
- binding signal [7]: 1.12 fold enrichment (6-mer frequency, TF over GST control)
- binding signal [8]: 1.16 fold enrichment (6-mer frequency, TF over GST control)
- binding signal [9]: 1.04 fold enrichment (6-mer frequency, TF over GST control)
- binding signal [10]: 1.06 fold enrichment (6-mer frequency, TF over GST control)
- binding signal [11]: 1.25 fold enrichment (6-mer frequency, TF over GST control)
- binding signal [12]: 2.11 fold enrichment (6-mer frequency, TF over GST control)
- binding signal [13]: 1.12 fold enrichment (6-mer frequency, TF over GST control)
- binding signal [14]: 1.22 fold enrichment (6-mer frequency, TF over GST control)
- binding signal [15]: 1.35 fold enrichment (6-mer frequency, TF over GST control)
- binding signal [16]: 1.16 fold enrichment (6-mer frequency, TF over GST control)
- binding signal [17]: 1.08 fold enrichment (6-mer frequency, TF over GST control)
- binding signal [18]: 2.4 fold enrichment (6-mer frequency, TF over GST control)
- binding signal [19]: 1.18 fold enrichment (6-mer frequency, TF over GST control)
